Most compounds without a hit are left out; they make up all but 13% or so of the library.
USP17 inh: human USP17-like deubiquitinase inhibition. AID 1645855. purified USP17, Ub-rhodamine cleavage fluorescence, 3 h. inhibition, % at 50 µM. 47,000 compounds, 6.5% hits. A8MUK1
Target sequence (A8MUK1 whole entry, looked up): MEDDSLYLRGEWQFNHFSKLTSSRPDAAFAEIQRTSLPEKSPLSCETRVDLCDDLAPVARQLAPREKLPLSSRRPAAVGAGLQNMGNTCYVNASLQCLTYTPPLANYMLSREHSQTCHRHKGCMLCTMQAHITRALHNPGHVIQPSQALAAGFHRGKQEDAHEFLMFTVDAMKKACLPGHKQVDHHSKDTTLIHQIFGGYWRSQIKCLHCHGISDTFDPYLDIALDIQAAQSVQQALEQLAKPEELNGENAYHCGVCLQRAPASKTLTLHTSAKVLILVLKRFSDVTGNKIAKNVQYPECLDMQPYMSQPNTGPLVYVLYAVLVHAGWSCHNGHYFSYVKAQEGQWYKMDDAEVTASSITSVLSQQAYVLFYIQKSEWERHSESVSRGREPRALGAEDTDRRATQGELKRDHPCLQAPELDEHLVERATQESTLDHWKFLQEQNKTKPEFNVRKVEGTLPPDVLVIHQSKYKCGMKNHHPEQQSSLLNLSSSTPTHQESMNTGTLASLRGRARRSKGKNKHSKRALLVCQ
USP30 inh: blocks human USP30 ubiquitin-rhodamine cleavage; 47,000 compounds, 5.3% hits; Q70CQ3; AID 1645860; purified USP30, Ub-rhodamine cleavage fluorescence; inhibition, % at 25 µM
USP8 block: blocks human USP8 ubiquitin-rhodamine cleavage; purified USP8, Ub-rhodamine cleavage fluorescence, 30 min; AID 1645853; 47,000 compounds, 4.2% hits; P40818; inhibition, % at 20 µM
USP28 inh: human USP28 deubiquitinase inhibition | Q96RU2 | AID 1645857 | purified USP28, Ub-rhodamine cleavage fluorescence, 30 min | 47,000 compounds, 3% hits | inhibition, % at 25 µM
Active calls of the source: *; i = inactive; . = not tested or not shown. Cut-off read from the data, not from the text of the source: active = inhibition above about 30%; inactive = the rest.

SMILES	USP17 inh	USP30 inh	USP8 block	USP28 inh
COc1cccc(CN2C[C@@H](c3cc(=O)[nH]c(C)n3)[C@H](c3ccccc3F)C2)c1	-0.1	20.1	10.0	13.1
O=C(NC1CCN(Cc2ccccc2)CC1)c1ccc(Cn2c(=O)[nH]c3ccccc3c2=O)cc1	-6.0	-0.1	2.6	0.1
Cc1ccc(CNC(=O)C2CCN(C(=O)c3cc(-c4ccncc4)n[nH]3)CC2)o1	4.7	.	-3.7	.
CCc1ccccc1OCCOCCN1CCN(C)CC1	-33.8	-17.3	1.8	-2.2
CC1CCN(C(=O)c2cn(-c3cc(Nc4ccccc4)ncn3)cn2)CC1	-35.5	i	-16.8	-145.0
CCOC(=O)Cc1cc(O)cc(O)c1C(=O)CCCCCC(C)O (stereo unspecified)	-17.0	-25.7	-8.0	-1.0
CC1C(=O)N2CCCc3cc(NC(=O)c4ccc(F)cc4)cc1c32 (stereo unspecified)	12.6	-7.1	18.1	16.1
Cc1sc2nc(C(C)C)n(C3CCN(C(=O)C4CCCO4)CC3)c(=O)c2c1C (stereo unspecified)	-5.1	0.0	-30.1	-4.4
COC(=O)c1ccc(O)c(O)c1	-39.2	17.2	4.4	0.2
C[C@H](NC(=O)c1cccs1)c1nnc2ccccn12	12.4	30.3*	27.9	19.9
COc1cc(O)cc2c1C(=O)OC(C)CCCC(O)CCC2 (stereo unspecified)	-10.0	-17.6	-7.3	-12.9
Cc1ccc(NC(=O)c2cn(CC(O)c3ccc4c(c3)OCO4)nn2)cc1 (stereo unspecified)	45.7*	47.2*	10.3	18.6
CC(C)CC(=O)Nc1ccc(Oc2ccc3ccc(Oc4ccc(NC(=O)CC(C)C)cc4)cc3c2)cc1	7.9	1.2	4.7	-4.0
CCc1ccc(NC(=O)COc2ccc(-c3nc(CC)no3)cc2)cc1	19.6	26.3	-16.8	1.7
Cc1cc(C)c(NC(=O)Cc2c(C)nc3c(-c4ccccc4)c(C)nn3c2C)c(C)c1	21.6	34.7*	-59.1	17.7
Cn1nc(C(=O)N2CCOCC2)c2c1CN(Cc1ccoc1)CC2	-2.1	-0.3	-29.4	-1.9
Cc1ccc(C(=O)O)cc1NC(=O)C(Sc1cccc(NC(=O)c2ccccc2C)c1)c1ccccc1 (stereo unspecified)	91.7*	78.4*	27.1	54.8*
CN(Cc1ccccc1)C(=O)C1CCCN(c2cnc3nccnc3c2)C1 (stereo unspecified)	-88.3	-398.5	-109.1	-118.3
Cc1cc2c(cc1S(=O)(=O)N1CCCC(C)C1)OCC(=O)N2 (stereo unspecified)	40.7*	.	0.9	.
O=C1NCc2c1c1c3ccccc3[nH]c1c1[nH]c3ccccc3c21	51.1*	37.3*	5.4	19.5
Cc1cc(NC(=O)C2CCC3(CC2)CNC(=O)c2ccccc2O3)nn1C (stereo unspecified)	-19.7	-5.0	-12.2	-9.1
COc1cccc(-c2cc(CC(=O)Nc3ccc(C(N)=O)cc3)no2)c1	-3.3	-33.4	40.2*	17.7
Nc1nc(Nc2ccc(Cl)cc2)sc1C(=O)c1cccc(C(F)(F)F)c1	2.8	16.7	14.7	11.2
CN(C)c1ccc(C2C3=C(CC(C)(C)CC3=O)Nc3ccccc3N2C(=O)Cc2ccc(Cl)cc2)cc1 (stereo unspecified)	17.5	-67.6	30.5*	-12.5
O=C(Nc1cc2c3c(c1)CC(=O)N3CCC2)c1ccc(F)cc1	-2.5	-29.1	32.6*	9.1
SMILES	USP17 inh	USP30 inh	USP8 block	USP28 inh
COc1cccc(NC(=O)c2ccc(F)cc2Cl)c1	-0.2	3.2	0.5	54.3*
CC(C)(C)c1cc(C(=O)NC2CCCC2)nc2ccnn12	31.2*	31.0*	12.8	6.9
COc1ccccc1NC(=O)NC1CCN(c2ccccc2)C1=O (stereo unspecified)	12.0	-7.1	2.4	-9.6
O=S(=O)(c1cccc2cccnc12)N1CCN(c2ccc(F)cc2)CC1	13.0	30.4*	55.9*	8.3
Cc1ccccc1OCCC(=O)NC(c1ccccc1)c1ccccc1	32.0*	21.1	12.4	9.7
O=C(Nc1ccc(N2CCN(Cc3ccc(F)cc3)C2=O)nc1)C1CCC1	60.1*	62.6*	28.4	38.4*
COc1cccc(C(=O)OCC(=O)Nc2ccc(C)c(S(=O)(=O)N3CCCCC3)c2)c1OC	7.5	11.1	13.9	16.0
O=c1c2cnc3nc(-c4cccnc4)nn3c2ccn1CCc1ccccc1	51.0*	19.0	5.9	8.4
O=C(O)CC1(c2ccc(F)cc2)C2CC3CC(C2)CC1C3 (stereo unspecified)	31.8*	40.0*	33.5*	14.8
O=C(COc1ccc2c(c1)OCO2)Nc1ccc2c(c1)OCCO2	-21.1	-22.1	-2.2	35.9*
CCn1c(=O)c2ccccc2n(Cc2nc(-c3ccc(OC)cc3)no2)c1=O	35.5*	21.5	3.2	1.7
Cc1nc(C(=O)Nc2cccc(Cl)c2Cl)nn1-c1cc(Cl)cc(Cl)c1	71.2*	24.2	1.7	9.7
O=C1CC(c2cc3c(cc2Br)OCO3)c2cc3c(cc2N1)OCCO3 (stereo unspecified)	66.9*	17.9	4.3	10.6
COc1ccccc1NC(=O)c1sc2nc[nH]c(=O)c2c1C	-171.5	i	-20.8	-70.4
COc1ccc(NC(=O)c2ccco2)cc1NC(=O)COc1ccc(Cl)cc1Cl	-2.4	-5.5	42.5*	-0.1
O=C(NCCCN1CCOCC1)c1cc2ccccn2n1	-11.1	-16.4	0.0	-12.3
CCOc1ccc(C(=O)Nc2cccc(N3CCCS3(=O)=O)c2)cc1OCC	-3.1	-17.3	0.1	-5.6
Cc1nn(-c2ccccc2)c2[nH]c(=O)c(CNC3CCCCC3)cc12	0.1	-0.4	1.0	-5.5
CCN1C(=O)COc2cc(-c3noc(C(=O)NCC4CCCO4)n3)ccc21 (stereo unspecified)	2.6	8.8	5.7	6.3
COc1ccc(N2CCN(c3nc4c(c(=O)n(C)c(=O)n4C)n3CCSc3nnnn3-c3ccccc3)CC2)cc1	3.4	18.5	-1.2	11.2
CC1CC(=O)c2c(cc3c(-c4c(O)cc(O)c5c(O)c6c(cc45)OC(C)CC6=O)c(O)cc(O)c3c2O)O1 (stereo unspecified)	88.1*	8.7	78.5*	85.2*
Cn1cc(CN2CCOC(CCc3ccnc(N)c3)C2)cn1 (stereo unspecified)	13.1	14.7	15.4	7.7
CC(C)Cc1ccc(/C=C/C(=O)Nc2ccc3c(c2)OCCO3)cc1	0.0	11.7	-0.8	13.9
COc1ccc(CCNC(=O)c2cc3ccccc3s2)cc1OC	-17.7	-25.7	-14.3	86.0*
CCc1noc(-c2ccc(OCC(=O)Nc3ccccc3C(C)C)cc2)n1	41.5*	25.3	-21.5	-8.7
COc1ccc(NC(=O)CSc2nccn2C2CCCCC2)cc1	-5.7	14.6	-7.3	-7.3
Cc1ccc(NC(=O)Cn2nc3cnc4ccccc4n3c2=O)cc1	-91.8	-160.1	-0.1	-59.9
O=C(CN1C(=O)NC2(CCCCC2)C1=O)Nc1ccc([N+](=O)[O-])cc1	64.6*	28.0	16.8	20.0

Screening data as filed in PubChem BioAssay.
